The panel holds about 79,000 compounds, 15% with a hit somewhere; the sample as a whole holds those more often. The source made the active and inactive calls. Cut-off read from the data, not from the text of the source: active = growth inhibition above about 70%; inactive = the rest.
How the values were obtained:
[1] = NCI Yeast Anticancer Drug Screen. Data for the wt1 strain (AID 149);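 note: 0% = growth of vehicle-treated wt1 cultures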; details: S. cerevisiae wt1 strain (SPY 50644) growth inhibition, active compounds read high
Method in brief: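 wt1 strain grown with compound or vehicle; inhibition taken from the growth difference.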

[2] = NCI Yeast Anticancer Drug Screen. Data for the rad50EPP+ strain (AID 151);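 note: 0% = growth of vehicle-treated control cultures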; details: S. cerevisiae rad50 mutant strain, active compounds read high
Method in brief: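 Compounds were applied to the rad50EPP+ yeast strain, which bears a defined DNA repair alteration, and growth inhibition was determined relative to vehicle-treated cultures.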

[3] = NCI Yeast Anticancer Drug Screen. Data for the mgt1 strain (AID 153); details: S. cerevisiae mgt1 mutant growth inhibition, active compounds read high
Method in brief: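 Strain: mgt1 yeast, one of a set carrying defined DNA damage repair or cell cycle control alterations. Compound-treated growth compared with vehicle.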

[4] = NCI Yeast Anticancer Drug Screen. Data for the rad50 strain (AID 155);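 note: 0% = growth of vehicle-only cultures of the same strain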; details: S. cerevisiae rad50 strain growth inhibition, active compounds read high
Method in brief: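 DNA repair mutant yeast, compound exposure, growth read-out; inhibition is taken relative to vehicle.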

[5] = NCI Yeast Anticancer Drug Screen. Data for the mec2-1 strain (AID 157); details: S. cerevisiae mec2-1 strain, active compounds read high
Method in brief: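 Strain: mec2-1 (DNA repair/cell cycle alteration). Compound exposure, then growth measured; inhibition expressed relative to vehicle.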

[6] = NCI Yeast Anticancer Drug Screen. Data for the rad14 strain (AID 159);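 note: 0% = growth of vehicle-treated control cultures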; details: S. cerevisiae rad14 strain growth inhibition, active compounds read high
Method in brief: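 DNA repair-defective yeast, compound-exposed; % growth inhibition derived by comparison with vehicle-treated controls.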

[7] = NCI Yeast Anticancer Drug Screen. Data for the sgs1 mgt1 strain (AID 161);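 note: 0% = growth of cultures given vehicle only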; details: S. cerevisiae sgs1 mgt1 strain, active compounds read high
Method in brief: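 Genetically altered yeast, compound exposure, growth inhibition relative to vehicle.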

[8] = NCI Yeast Anticancer Drug Screen. Data for the CLN2oe strain (AID 163);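 note: 0% = growth of vehicle-only control cultures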; details: S. cerevisiae CLN2oe strain, active compounds read high
Method in brief: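 Growth of a genetically modified yeast strain is measured after compound exposure and compared with cultures given vehicle alone.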

[9] = NCI Yeast Anticancer Drug Screen. Data for the cln2 rad14 strain (AID 165);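 note: 0% = growth equal to vehicle treated cultures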; details: S. cerevisiae cln2 rad14 strain, active compounds read high
Method in brief: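 Compounds are applied to the cln2 rad14 yeast strain, and growth is then compared with that of vehicle-treated cultures to give inhibition.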

[10] = NCI Yeast Anticancer Drug Screen. Data for the bub3 strain (AID 167); details: S. cerevisiae bub3 mutant strain, active compounds read high
Method in brief: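 In this screen, a yeast mutant lacking normal mitotic checkpoint function is challenged with compound. Relative growth versus vehicle gives the inhibition value.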

[11] = NCI Yeast Anticancer Drug Screen. Data for the wt2 strain (AID 169);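 note: 0% = growth of vehicle-treated yeast cultures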; details: S. cerevisiae wt2 strain growth inhibition, active compounds read high
Method in brief: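 This strain belongs to a panel of yeast strains with defined genetic alterations in DNA damage repair or cell cycle control. Compounds are applied, and growth inhibition is measured against vehicle-treated cultures.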

[12] = NCI Yeast Anticancer Drug Screen. Data for the mlh1 strain (AID 171);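 note: 0% = growth of vehicle-treated control cultures of the same strain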; details: S. cerevisiae mlh1 strain growth inhibition, active compounds read high
Method in brief: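 Growth of the mutant yeast strain after compound exposure, expressed as inhibition relative to vehicle-only controls.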

[13] = NCI Yeast Anticancer Drug Screen. Data for the sgs1 strain (AID 173);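 note: 0% = growth of vehicle-only control cultures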; details: S. cerevisiae sgs1 mutant, active compounds read high
Method in brief: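 Growth of a yeast strain bearing a defined genetic alteration is measured after compound treatment. Inhibition is expressed relative to vehicle-only controls.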

[14] = NCI Yeast Anticancer Drug Screen. Data for the mlh1 rad18 strain (AID 175); details: S. cerevisiae mlh1 rad18 strain growth inhibition, active compounds read high
Method in brief: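 Read-out is yeast growth inhibition, calculated against vehicle-only controls. The compound was applied to a strain engineered with DNA damage repair alterations.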

[15] = NCI Yeast Anticancer Drug Screen. Data for the rad18 strain (AID 177); details: S. cerevisiae rad18 mutant growth inhibition, active compounds read high
Method in brief: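 Growth of the mutant yeast strain after compound exposure, normalised to vehicle-only cultures.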

[16] = at 5.0 µM (retest, dose inferred, filed as 0.5)
[17] = at 50.0 µM (retest, dose inferred, filed as 5.0)

Measured: growth inhibition

O=C1C(Br)=CC(Br)(Br)C=C1Br
inactive: [1]; at 1.2 µM 6% | [1]; at 3.7 µM 9% | [1]; at 11.0 µM 47% | [2]; at 1.2 µM 24% | [2]; at 3.7 µM 31% | [3]; at 1.2 µM 9% | [3]; at 3.7 µM 1% | [3]; at 11.0 µM 58% | [4]; at 1.2 µM 0% | [4]; at 3.7 µM -3% | [4]; at 11.0 µM 30% | [5]; at 1.2 µM 6% | [5]; at 3.7 µM 28% | [5]; at 11.0 µM 51% | [6]; at 1.2 µM -32% | [6]; at 3.7 µM -10% | [6]; at 11.0 µM 28% | [7]; [16] -27% | [8]; at 1.2 µM 24% | [8]; at 3.7 µM 18% | [8]; at 11.0 µM 34% | [9]; [16] 56% | [10]; at 1.2 µM -8% | [10]; at 3.7 µM -16% | [10]; [16] 21% | [10]; at 11.0 µM 7% | [11]; at 1.2 µM -9% | [11]; at 3.7 µM -11% | [11]; at 11.0 µM 51% | [12]; at 1.2 µM -8% | [12]; at 3.7 µM -10% | [12]; at 11.0 µM 46% | [13]; at 1.2 µM 2% | [13]; at 3.7 µM 5% | [13]; at 11.0 µM 59% | [15]; at 1.2 µM -4% | [15]; at 3.7 µM -13% | [15]; at 11.0 µM 26%
active: [1]; at 33.0 µM 97% | [1]; at 100.0 µM 99% | [2]; at 11.0 µM 70% | [2]; at 33.0 µM 98% | [2]; at 100.0 µM 98% | [3]; at 33.0 µM 98% | [3]; at 100.0 µM 99% | [4]; [16] 99% | [4]; at 33.0 µM 95% | [4]; [17] 99% | [4]; at 50.0 µM 90.8% | [4]; at 100.0 µM 98% | [5]; [16] 100% | [5]; at 33.0 µM 99% | [5]; [17] 97% | [5]; at 50.0 µM 93.5% | [5]; at 100.0 µM 99% | [6]; at 33.0 µM 95% | [6]; at 100.0 µM 98% | [7]; [17] 100% | [7]; at 50.0 µM 93.7% | [8]; at 33.0 µM 98% | [8]; at 100.0 µM 99% | [9]; [17] 100% | [9]; at 50.0 µM 92.5% | [10]; at 33.0 µM 96% | [10]; [17] 99% | [10]; at 50.0 µM 92% | [10]; at 100.0 µM 98% | [11]; at 33.0 µM 96% | [11]; at 100.0 µM 98% | [12]; at 33.0 µM 96% | [12]; at 100.0 µM 98% | [13]; at 33.0 µM 96% | [13]; at 100.0 µM 98% | [14]; [16] 100% | [14]; [17] 100% | [14]; at 50.0 µM 90.6% | [15]; at 33.0 µM 95% | [15]; at 100.0 µM 98%

— PubChem BioAssay (NCI)
